PubChem BioAssay (EPA / NIEHS)
“And” between values parts separate entries of the source, which are not always exact repeats. Equal entries are not always repeated. The source made the active and inactive calls. Rule for the calls: active = hit-call score of the fitted dose curve at least 0.9, where 1 is the maximum; inactive = score below 0.9.

Tests used:
[1] = read-out: Interleukin-6 (IL6), IL6 (gene 3569); assay: BSK_CASM3C_IL6: BioMAP Diversity Plus: CASM3C Assay for Interleukin-6 (IL6) Biomarker Activity for (AID 2283040); settings: primary human coronary artery smooth muscle cells; actives raise or lower the signal
[2] = read-out: Interleukin-8 (IL8), CXCL8 (gene 3576); assay: BSK_CASM3C_IL8: BioMAP Diversity Plus: CASM3C Assay for Interleukin-8 (IL8) Biomarker Activity (AID 2283042); settings: primary human coronary artery smooth muscle cells; actives raise or lower the signal;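 note: IL-8 protein level quantified by ELISA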
[3] = read-out: Human Leukocyte Antigen - DR isotype (HLADR), HLA-DRA (gene 3122); assay: BSK_CASM3C_HLADR: BioMAP Diversity Plus: CASM3C Assay for Human Leukocyte Antigen - DR isotype (HLADR) Biomarker Activity (AID 2283043); settings: primary human coronary artery smooth muscle cells; actives raise or lower the signal;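 note: cell-surface HLA-DR protein level quantified by ELISA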
[4] = read-out: Macrophage colony-stimulating factor (MCSF), CSF1 (gene 1435); assay: BSK_CASM3C_MCSF: BioMAP Diversity Plus: CASM3C Assay for Macrophage colony-stimulating factor (MCSF) Biomarker Activity (AID 2283044); settings: primary human coronary artery smooth muscle cells; actives raise or lower the signal;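 note: M-CSF protein amount quantified by ELISA after 24 h exposure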
[5] = read-out: Low-density lipoprotein receptor (LDLR), LDLR (gene 3949); assay: BSK_CASM3C_LDLR: BioMAP Diversity Plus: CASM3C Assay for Low-density lipoprotein receptor (LDLR) Biomarker Activity (AID 2283045); settings: primary human coronary artery smooth muscle cells; actives raise or lower the signal;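 note: LDLR protein level on the cell surface quantified by ELISA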
[6] = read-out: Monocyte Chemoattractant Protein-1 (MCP1), CCL2 (gene 6347); assay: BSK_CASM3C_MCP1: BioMAP Diversity Plus: CASM3C Assay for Monocyte Chemoattractant Protein-1 (MCP1) Biomarker Activity (AID 2283046); settings: primary human coronary artery smooth muscle cells; actives raise or lower the signal;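 note: MCP-1 level quantified by ELISA 24 h after dosing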
[7] = read-out: Monokine induced gamma interferon (MIG), CXCL9 (gene 4283); assay: BSK_CASM3C_MIG: BioMAP Diversity Plus: CASM3C Assay for Monokine induced gamma interferon (MIG) Biomarker Activity (AID 2283048); settings: primary human coronary artery smooth muscle cells; actives raise or lower the signal;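 note: MIG protein level measured by ELISA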
[8] = read-out: serum amyloid A (SAA), SAA1 (gene 6288); assay: BSK_CASM3C_SAA: BioMAP Diversity Plus: CASM3C Assay for serum amyloid A (SAA) Biomarker Activity (AID 2283049); settings: primary human coronary artery smooth muscle cells; actives raise or lower the signal;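 note: SAA protein level quantified by ELISA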
[9] = read-out: Tissue plasminogen activator (tPA), PLAT (gene 5327); assay: BSK_BE3C_tPA: BioMAP Diversity Plus: BE3C Assay for Tissue plasminogen activator (tPA) Biomarker Activity (AID 2283041); settings: primary human bronchial epithelial cells; actives raise or lower the signal
Method in brief: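 Using human lung primary bronchial epithelial cells, tPA was measured by ELISA 24 h after dosing; data fitted relative to DMSO.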

[10] = BSK_CASM3C_Proliferation: Cell Proliferation Assessment in the BioMAP Diversity Plus: CASM3C Assay (AID 2283047); settings: primary human coronary artery smooth muscle cells;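 note: sulforhodamine B total protein stain as relative cell number at 560 nm; sub-confluent cells exposed 48 h before staining; fitted both ways against DMSO so gain or loss of cell number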

Measured: AC50

Clc1ccccc1-c1nnc(-c2ccccc2Cl)nn1
not listed: [9] | [10]
inactive: all other assays above

Oc1cc(Cl)ccc1Oc1ccc(Cl)cc1Cl
active: [9] 20.4 µM [middle of 4 runs] | [2] 37.7 µM [middle of 4 runs] | [3] 29.4 µM [middle of 4 runs] | [4] 34 µM [middle of 4 runs] | [5] 30 µM [middle of 4 runs] | [6] 33.6 µM and 37.7 µM and 31.4 µM | [10] 17.6 µM [middle of 4 runs] | [7] 37.8 µM [middle of 4 runs] | [8] 32 µM [middle of 4 runs]

O=C(NC(=O)c1c(F)cccc1F)Nc1ccc(OC(F)(F)C(F)OC(F)(F)F)c(Cl)c1 (centres undefined)
not listed: [9]
inactive: all other assays above

O=[N+]([O-])c1c(Cl)c(Cl)c(Cl)c(Cl)c1Cl
not listed: [9]
inactive: all other assays above

CN1CSC(=S)N(C)C1
active: [1] 16.4 µM | [10] 14.5 µM
not listed: [4] | [9]
inactive: all other assays above

COC(=O)c1ccccc1S(=O)(=O)NC(=O)Nc1nc(C)nc(OC)n1
not listed: [9]
inactive: all other assays above

CCC(C)(C)C(=O)OC1=C(c2ccc(Cl)cc2Cl)C(=O)OC12CCCCC2
active: [4] 13.7 µM | [10] 25.7 µM
not listed: [9]
inactive: all other assays above

CNC(=O)Oc1ccccc1OC(C)C
not listed: [9]
inactive: all other assays above

CCc1ccc(C(=O)NN(C(=O)c2cc(C)cc(C)c2)C(C)(C)C)cc1
active: [10] 22.9 µM
not listed: [9]
inactive: all other assays above

N#Cc1c(Cl)c(Cl)c(Cl)c(C#N)c1Cl
active: [1] 3.56 µM | [2] 3.36 µM | [3] 6.09 µM | [4] 3.31 µM | [6] 3.56 µM | [10] 0.148 µM | [7] 2.14 µM | [8] 4.82 µM
inactive: [5]

CC(C)(C)C(O)/C(=C\c1ccc(Cl)cc1Cl)n1cncn1 (centres undefined)
active: [10] 20 µM
not listed: [9]
inactive: all other assays above

O=C(O)CCCOc1ccc(Cl)cc1Cl
not listed: [9]
inactive: all other assays above

CCN(CC)C(=O)SCc1ccc(Cl)cc1
active: [10] 16.4 µM
not listed: [9]
inactive: all other assays above

CC[C@H](C)[C@H]1O[C@]2(C=C[C@@H]1C)C[C@@H]1C[C@@H](C/C=C(\C)[C@@H](O[C@H]3C[C@H](OC)[C@@H](O[C@H]4C[C@H](OC)[C@@H](O)[C@H](C)O4)[C@H](C)O3)[C@@H](C)/C=C/C=C3\CO[C@@H]4[C@H](O)C(C)=C[C@@H](C(=O)O1)[C@]34O)O2 (tested in a mixture with another compound)
inactive: [5] | [8]
active: [1] 13.9 µM | [2] 17.4 µM | [3] 9.73 µM | [4] 20 µM | [6] 11.7 µM | [10] 6.85 µM | [7] 29.7 µM
